Screening results: PubChem BioAssay, several laboratories
Rows were chosen to be rich in hits. Some 32% of all compounds tested hit in one or more screens of this group.
PostGolgi yeast: phenotypic screen on post-Golgi transport, primary screen; post-Golgi transport phenotypic cell assay; inhibition, % at 10 µM; 98,000 compounds, 0.9% hits;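 also: yeast cells grown in 1536-well plates; yeast grown about 18 h at 30C before absorbance read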
CYP2C19 inh: blockers of cytochrome P450 2C19 activity – biochemical, luminescence, ADME assay, primary screen; P33261; CYP2C19 Supersomes, luciferin-H EGE luminescence, 30 min; inhibition, % at 5 µM; 96,000 compounds, 21% hits; AID 778, 2007;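 active = CYP2C19 inhibition above a set limit at 5 µM in the primary screen, cut at about 50% in these data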
Target sequence (P33261 whole entry, looked up): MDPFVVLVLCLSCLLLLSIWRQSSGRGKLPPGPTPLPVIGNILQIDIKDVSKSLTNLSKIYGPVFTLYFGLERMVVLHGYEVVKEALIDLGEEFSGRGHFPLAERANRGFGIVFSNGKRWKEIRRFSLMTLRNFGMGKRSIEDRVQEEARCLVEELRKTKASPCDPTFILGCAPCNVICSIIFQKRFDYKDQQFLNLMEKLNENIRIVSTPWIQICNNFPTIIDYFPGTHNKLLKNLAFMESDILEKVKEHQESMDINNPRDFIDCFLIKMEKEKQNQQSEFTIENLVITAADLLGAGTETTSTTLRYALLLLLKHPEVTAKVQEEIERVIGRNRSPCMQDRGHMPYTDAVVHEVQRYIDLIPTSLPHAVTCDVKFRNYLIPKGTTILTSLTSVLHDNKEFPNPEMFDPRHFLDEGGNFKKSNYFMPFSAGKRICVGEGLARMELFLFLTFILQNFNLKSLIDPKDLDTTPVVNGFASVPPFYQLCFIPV
PostGolgi ctrl: growth inhibition of yeast control strain, primary screen, counter-screen for post-Golgi transport modulator project; efflux-deficient yeast background strain, growth absorbance A615, 16 h; inhibition, % at 10 µM; 98,000 compounds, 5% hits
CYP2C19 act: human CYP2C19 activators, primary screen, biochemical, luminescence; Cytochrome P450 2C19 (Homo sapiens), P33261; recombinant CYP2C19, luciferin-H EGE luminescence; stronger effect = higher value; 0 = fully inhibited enzyme, 1 = untreated enzyme; activation factor at 5 µM; 96,000 tested, under 10 active; AID 1025, 2008;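 active = activation factor of at least 2 at 5 µM in the primary screen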
CYP2C9 inhib: blockers of cytochrome P450 2C9 activity – biochemical, luminescence, ADME assay, primary screen | inhibition, % at 5 µM | AID 777, 2007 | 96,000 compounds, 20% hits | CYP2C9 Supersomes, luciferin-H conversion | P11712;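 active = blocking of liver enzyme CYP2C9 beyond about 50% at 5 µM, limit read from the data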
CYP2C9 act: human CYP2C9 activators, primary screen, biochemical, luminescence. AID 1024, 2008. recombinant CYP2C9, luciferin-H conversion; stronger effect = higher value; factor 1 = untreated enzyme, 0 = blocked. Cytochrome P450 2C9 (Homo sapiens), P11712. activation factor at 5 µM. 96,000 compounds, 1.4% hits;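 active = activation factor of 2 or more for CYP2C9 at a 5 µM dose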
Large screens that a line does not name were inactive. Rule as the data show it, unless noted: active = inhibition above about 30%; inactive = the rest.

N#Cc1cc2cc3c(cc2nc1SCC(=O)OC1CCCCC1)OCO3	none
CCN=C1SC(C(=O)Nc2ccccc2)CC(=O)N1CC (centres undefined)	none
Cc1occc1-c1nnc(SCC(=O)Nc2ccccc2)n1Cc1ccccc1	CYP2C9 inhib 62
COc1ccc(C(=O)NN)cc1COc1ccc(Br)cc1	CYP2C19 inh 95.5, CYP2C9 inhib 50.1
COC(=O)C1=C(C)NC(C)=C(C(=O)OC)C1C(=O)OCC(=O)N1c2ccccc2CC1C (centres undefined)	CYP2C19 inh 86, CYP2C9 inhib 93
Nn1c(N2CCCCC2)nc2ccccc21	none
CCOC(=O)COc1ccc(S(=O)(=O)Nc2ccc3c(c2)OCCO3)cc1	none
CCN(CC)S(=O)(=O)c1ccc(F)c(C(=O)NCCC(C)C)c1	none (no result: CYP2C19 inh, CYP2C19 act, CYP2C9 inhib, CYP2C9 act)
Cc1sc2nc(CSc3nnc(Cc4cccs4)n3C3CCCCC3)[nH]c(=O)c2c1C	none
CN(C)C(=O)CCc1nc(-c2ccc(C(C)(C)C)cc2)no1	none
c1ccc(-c2cc(-c3nn4c(-c5ccco5)nnc4s3)c3ccccc3n2)cc1	PostGolgi ctrl 38, CYP2C9 inhib 77
COc1ccc(S(=O)(=O)Cc2ccc(C(=O)N3CCN(c4cc(Cl)ccc4C)CC3)o2)cc1	CYP2C19 inh 61, PostGolgi ctrl 32, CYP2C9 inhib 85
CC(C)c1ccc(C(=O)N(c2ccccn2)C(C)c2ccco2)cc1 (centres undefined)	none
COCCn1c(SCC(=O)Nc2cccc(OC)c2)nnc1-c1ccc(Cl)cc1	CYP2C19 inh 93.5, CYP2C9 inhib 67.4
O=C1c2ccccc2C(O)N1Cc1ccco1 (centres undefined)	none
COCC(C)NCc1ccccc1C (centres undefined)	CYP2C9 inhib 80.0
O=S(=O)(NC1CCN(Cc2ccccc2)CC1)c1cccc2cccnc12	none
COC(=O)C(NC(=O)C(CC(C)C)NC(=O)C1CCC(C)CC1)C(C)C (centres undefined)	none
O=C(CNC1CCCCCC1)Nc1ccc(S(=O)(=O)NC2CC2)cc1	none
O=c1c2ccccc2nc2n1C(CSCc1ccc(Cl)cc1)CS2 (centres undefined)	CYP2C19 inh 75
Cc1c([N+](=O)[O-])cc(C(=O)Oc2ccc(Br)cc2C(=S)N2CCCCC2)cc1[N+](=O)[O-]	CYP2C19 inh 54
Cc1ccc(NC(=O)CSc2nnc(Cn3c(=O)sc4ccccc43)n2C)cc1Cl	none (no result: CYP2C19 inh, CYP2C19 act, CYP2C9 inhib, CYP2C9 act)
Cc1ccc(NC(=S)NNC(=S)NCc2ccccc2)cc1	CYP2C9 inhib 94.2
Cc1ccc(Nc2cc(C)nc3nnnn23)cc1	none
Cc1nc2cc(-c3cccc(Cl)c3)nn2c(N2CCN(C(=O)c3ccco3)CC2)c1C	CYP2C19 inh 73, CYP2C9 inhib 86 (no result: PostGolgi yeast, PostGolgi ctrl)
O=C(CSc1nnc(Cc2ccccc2)o1)Nc1ccc(Br)cn1	none
COc1ccc(OCC(=O)Nc2cc(-c3nn(C)c(=O)c4ccccc34)ccc2OC)cc1	none
CCS(=O)(=O)c1ccc2oc(SCC(=O)NCCC3=CCCCC3)nc2c1	CYP2C9 inhib 72
O=C(Cc1csc(Nc2nc(=S)[nH]c3ccccc23)n1)NCc1ccccc1Cl	CYP2C9 inhib 83
C=CCN1C(=O)C(CC(=O)Nc2ccc(C)cc2)SC1=Nc1c(C)n(C)n(-c2ccccc2)c1=O (centres undefined)	CYP2C19 inh 62, CYP2C9 inhib 66
COc1cc(OC)c(-c2nn3c(-c4cccnc4)nnc3s2)cc1OC	none (no result: PostGolgi yeast, PostGolgi ctrl)
Cc1cccc(C)c1NC(=O)C(NC=O)c1ccc(N(C)C)cc1 (centres undefined)	CYP2C19 inh 64, CYP2C9 inhib 60
CCOc1ccc(C(N)=O)cc1OC	none
Cc1ccc2[nH]c(SCC(=O)N3CCOCC3)nc2c1C	CYP2C19 inh 81
Cc1ccc2ccc(C(Nc3ccccn3)c3ccccc3)c(O)c2n1 (centres undefined)	CYP2C19 inh 75.0, CYP2C9 inhib 94.1
Cc1ccc(CNc2oc(-c3cccs3)nc2C#N)cc1	CYP2C9 inhib 78.0
Cc1ccc(S(=O)(=O)N2CCC(C(=O)N[C@H](C(=O)NC3CCS(=O)(=O)C3)C(C)C)CC2)cc1 (some centres undefined)	none
O=C1C(=C(O)c2ccccc2)C(=O)c2ccccc21	none
N#Cc1c(NC(=O)CSc2ncnc3sccc23)oc(-c2ccco2)c1-c1ccco1	CYP2C9 inhib 84
O=C(CC1C(=O)NC2CCCCC2N1C(=O)c1ccc(F)cc1)Nc1ccccc1 (centres undefined)	CYP2C9 inhib 55.7
COC(=O)c1cc(OC)c(OC)cc1NC(=S)N1CCCCC1	CYP2C19 inh 50
O=S(=O)(NCc1ccncc1)c1ccc(Br)s1	CYP2C19 inh 98, CYP2C9 inhib 51
COc1ccc(N(CC(=O)NCCSc2ccccn2)S(C)(=O)=O)cc1Cl	CYP2C19 inh 55, CYP2C9 inhib 60
COc1ccc(N(CC(=O)Nc2cc(OC)ccc2OC)S(=O)(=O)c2c(C)nn(C)c2C)cc1	CYP2C19 inh 75.8, CYP2C9 inhib 84.1
Cn1c(=O)c(Cc2ccccc2)c(O)c2ccccc21	CYP2C19 inh 71, PostGolgi ctrl 49
CCOC(=O)c1ccc2c(c1)C1C=CCC1C(C(=O)O)N2 (centres undefined)	none
CC1(C)CC2(CC(c3cccs3)c3cc(Cl)c(O)cc3O2)NC(=S)N1 (centres undefined)	none
Cc1ccc(-n2ncc3c(NCCCN4CCOCC4)ncnc32)c(C)c1	none
Cc1ccc(NC(=O)NCCCc2ccccc2)cc1	CYP2C19 inh 59
COc1ccc(N2C(=O)[C@@H]3Cc4ccccc4CN3C2=O)cc1	none
CCOC(=O)C1CCN(S(=O)(=O)c2ccc3c(c2)CCCN3C(C)=O)CC1	none
CCOc1ccc(C2c3c(oc4ccccc4c3=O)C(=O)N2c2ccc(C)cn2)cc1OC (centres undefined)	CYP2C9 inhib 82
CCOc1ccc(C(F)(F)F)cc1NC(=O)c1ccc(OC)c([N+](=O)[O-])c1	none
CCn1c(=O)n(CC(=O)NC2CCCC(C)C2C)c(=O)c2ccccc21 (centres undefined)	none
CCCCCCn1c(=O)c(F)cn(Cc2ccc(OC)c([N+](=O)[O-])c2)c1=O	CYP2C9 inhib 60.5
FC(F)(F)c1cc(C(F)(F)F)c2ccc(Oc3ccccc3)nc2n1	none
CSCC[C@H](NC(=O)NCc1ccc(F)cc1)C(=O)O	none
Cc1noc(C)c1S(=O)(=O)N(CC(=O)NCc1ccc2c(c1)OCO2)c1ccc(C(C)C)cc1	CYP2C19 inh 63
CCCCC(CCC(=O)Nc1ccc(C(=O)OC)cc1)C(=O)O (centres undefined)	none (no result: CYP2C19 inh, CYP2C19 act, CYP2C9 inhib, CYP2C9 act)
CSc1cccc(-n2cc(-c3ccc4c(c3)OCO4)[nH]c2=O)c1	none
CCN(CCCNC(=O)Cn1ncc2c(=O)oc3ccccc3c21)c1cccc(C)c1	CYP2C19 inh 64.1, CYP2C9 inhib 70.2
C=CCn1c(-c2ccccc2)c[nH]c1=S	CYP2C19 inh 70
